Article PMC5540273 (PLoS ONE, 2017)
Several values for one entry are separate records, joined by “and”; a condition that tells them apart may be missing. Identical values can stand only once. Like-named read-outs stand apart in the source and are kept apart here.

Experiments:
PIKFYVE = settings: concentration: 1 μM, replicates: in singlicate; n = 1
PIM1 = settings: concentration: 1 μM, replicates: in singlicate, n = 1
PIM2 = settings: concentration: 1 μM, replicates: in singlicate; n = 1
PIM3 = settings: concentration: 1 μM, replicates: in singlicate, n = 1
PIP5K1A = settings: concentration: 1 μM, replicates: in singlicate, n = 1
PIP5K1C = settings: concentration: 1 μM, replicates: in singlicate, n = 1
PIP5K2B = settings: concentration: 1 μM, replicates: in singlicate, n = 1
PIP5K2C = test system: T1, PIP5K2C; settings: concentration: 1 μM, replicates: in singlicate, n = 1
T1 construct: gene PIP4K2C

PKAC-alpha = test system: T2, PKAC-alpha; settings: concentration: 1 μM, replicates: in singlicate, n = 1
T2 construct: gene PRKACA

PKAC-beta = test system: T3, PKAC-beta; settings: concentration: 1 μM, replicates: in singlicate, n = 1
T3 construct: gene PRKACB

PKMYT1 = settings: concentration: 1 μM, replicates: in singlicate, n = 1
PKN1 = settings: concentration: 1 μM, replicates: in singlicate, n = 1
PKN2 = settings: concentration: 1 μM, replicates: in singlicate, n = 1
PLK1 = settings: concentration: 1 μM, replicates: in singlicate, n = 1
PLK2 = settings: concentration: 1 μM, replicates: in singlicate, n = 1
PLK3 = settings: concentration: 1 μM, replicates: in singlicate; n = 1
PLK4 = settings: concentration: 1 μM, replicates: in singlicate, n = 1
PRKCD = settings: concentration: 1 μM, replicates: in singlicate, n = 1
PRKCE = settings: concentration: 1 μM, replicates: in singlicate, n = 1
PRKCH = settings: concentration: 1 μM, replicates: in singlicate, n = 1
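Also: KINOMEscan kinase panel screen.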

CSc1ccc(-c2cc3ncnc(SCC(=O)O)c3s2)cc1
%Inh (PIKFYVE): 28%
%Inh (PIM1): 0%
%Inh (PIM2): 0%
%Inh (PIM3): 0%
%Inh (PIP5K1A): 0%
%Inh (PIP5K1C): 0%
%Inh (PIP5K2B): 20%
%Inh (PIP5K2C): 7%
%Inh (PKAC-alpha): 0%
%Inh (PKAC-beta): 0%
%Inh (PKMYT1): 10%
%Inh (PKN1): 8%
%Inh (PKN2): 0%
%Inh (PLK1): 0%
%Inh (PLK2): 0%
%Inh (PLK3): 0%
%Inh (PLK4): 11%
%Inh (PRKCD): 17%
%Inh (PRKCE): 26%
%Inh (PRKCH): 2%

CN1c2ccc(CNc3ccc(F)cc3)cc2-c2c(cnn2C)S1(=O)=O
%Inh (PIKFYVE): 17%
%Inh (PIM1): 0%
%Inh (PIM2): 14%
%Inh (PIM3): 5%
%Inh (PIP5K1A): 5%
%Inh (PIP5K1C): 23%
%Inh (PIP5K2B): 0%
%Inh (PIP5K2C): 24%
%Inh (PKAC-alpha): 5%
%Inh (PKAC-beta): 0%
%Inh (PKMYT1): 0%
%Inh (PKN1): 0%
%Inh (PKN2): 0%
%Inh (PLK1): 11%
%Inh (PLK2): 15%
%Inh (PLK3): 11%
%Inh (PLK4): 0%
%Inh (PRKCD): 0%
%Inh (PRKCE): 5%
%Inh (PRKCH): 0%

CCCCCc1nc2c(N)ncnc2n1CCCCC [SKF-97255]
%Inh (PIKFYVE): 0%
%Inh (PIM1): 0%
%Inh (PIM2): 5%
%Inh (PIM3): 7%
%Inh (PIP5K1A): 1%
%Inh (PIP5K1C): 0%
%Inh (PIP5K2B): 0%
%Inh (PIP5K2C): 0%
%Inh (PKAC-alpha): 24%
%Inh (PKAC-beta): 0%
%Inh (PKMYT1): 0%
%Inh (PKN1): 0%
%Inh (PKN2): 0%
%Inh (PLK1): 19%
%Inh (PLK2): 18%
%Inh (PLK3): 27%
%Inh (PLK4): 25%
%Inh (PRKCD): 18%
%Inh (PRKCE): 0%
%Inh (PRKCH): 7%

NCCNS(=O)(=O)c1ccc(-c2ccnc3[nH]ccc23)cc1 [GSK977617]
%Inh (PIKFYVE): 0%
%Inh (PIM1; 1 µM): 56% and 35%
%Inh (PIM2): 0%
%Inh (PIM3; 1 µM): 40% and 0%
%Inh (PIP5K1A; 1 µM): 61% and 30%
%Inh (PIP5K1C; 1 µM): 83% and 62%
%Inh (PIP5K2B; 1 µM): 76% and 35%
%Inh (PIP5K2C; 1 µM): 17% and 13%
%Inh (PKAC-alpha; 1 µM): 99.3% and 98.8%
%Inh (PKAC-beta; 1 µM): 99.2% and 98.3%
%Inh (PKMYT1; 1 µM): 5% and 0%
%Inh (PKN1; 1 µM): 44% and 19%
%Inh (PKN2; 1 µM): 66% and 50%
%Inh (PLK1; 1 µM): 6% and 2%
%Inh (PLK2; 1 µM): 10% and 0%
%Inh (PLK3): 0%
%Inh (PLK4; 1 µM): 26% and 24%
%Inh (PRKCD; 1 µM): 97.7% and 95.2%
%Inh (PRKCE; 1 µM): 96.8% and 68%
%Inh (PRKCH; 1 µM): 95% and 91%

Cl.Nc1ncnc2occ(-c3ccc(NC(=O)Nc4cc(C(F)(F)F)ccc4F)cc3)c12 [SB-707548]
%Inh (PIKFYVE): 25%
%Inh (PIM1): 23%
%Inh (PIM2): 0%
%Inh (PIM3): 0%
%Inh (PIP5K1A): 28%
%Inh (PIP5K1C): 57%
%Inh (PIP5K2B): 36%
%Inh (PIP5K2C): 45%
%Inh (PKAC-alpha): 9%
%Inh (PKAC-beta): 0%
%Inh (PKMYT1): 0%
%Inh (PKN1): 0%
%Inh (PKN2): 0%
%Inh (PLK1): 5%
%Inh (PLK2): 98.8%
%Inh (PLK3): 98%
%Inh (PLK4): 35%
%Inh (PRKCD): 27%
%Inh (PRKCE): 10%
%Inh (PRKCH): 1%

NS(=O)(=O)c1cccc(-c2ccc3ncc(N4CCOCC4)nc3c2)c1 [GSK1535721]
%Inh (PIKFYVE): 11%
%Inh (PIM1): 14%
%Inh (PIM2): 0%
%Inh (PIM3): 0%
%Inh (PIP5K1A): 0%
%Inh (PIP5K1C): 48%
%Inh (PIP5K2B): 11%
%Inh (PIP5K2C): 75%
%Inh (PKAC-alpha): 0%
%Inh (PKAC-beta): 0%
%Inh (PKMYT1): 1%
%Inh (PKN1): 0%
%Inh (PKN2): 0%
%Inh (PLK1): 0%
%Inh (PLK2): 0%
%Inh (PLK3): 5%
%Inh (PLK4): 15%
%Inh (PRKCD): 4%
%Inh (PRKCE): 1%
%Inh (PRKCH): 8%

N#Cc1ccc(-c2cc(-c3c[nH]nc3-c3ccccn3)ccn2)cc1 [GW693028]
%Inh (PIKFYVE): 0%
%Inh (PIM1): 0%
%Inh (PIM2): 0%
%Inh (PIM3): 0%
%Inh (PIP5K1A): 7%
%Inh (PIP5K1C): 71%
%Inh (PIP5K2B): 23%
%Inh (PIP5K2C): 7%
%Inh (PKAC-alpha): 0%
%Inh (PKAC-beta): 0%
%Inh (PKMYT1): 1%
%Inh (PKN1): 0%
%Inh (PKN2): 0%
%Inh (PLK1): 0%
%Inh (PLK2): 0%
%Inh (PLK3): 0%
%Inh (PLK4): 0%
%Inh (PRKCD): 0%
%Inh (PRKCE): 16%
%Inh (PRKCH): 18%

COc1ccc(Nc2ncc(C#N)c(Nc3ccccc3C(N)=O)n2)cc1N1CCN(C)CC1.Cl [GSK1558669]
%Inh (PIKFYVE): 94.4%
%Inh (PIM1): 97.4%
%Inh (PIM2): 0%
%Inh (PIM3): 93.3%
%Inh (PIP5K1A): 56%
%Inh (PIP5K1C): 65%
%Inh (PIP5K2B): 90%
%Inh (PIP5K2C): 90.6%
%Inh (PKAC-alpha): 76%
%Inh (PKAC-beta): 76%
%Inh (PKMYT1): 41%
%Inh (PKN1): 83%
%Inh (PKN2): 78%
%Inh (PLK1): 100%
%Inh (PLK2): 100%
%Inh (PLK3): 100%
%Inh (PLK4): 99.8%
%Inh (PRKCD): 94%
%Inh (PRKCE): 94.4%
%Inh (PRKCH): 86%

CN1c2ccc(NCc3ccc(F)cc3)cc2-c2c(cnn2C)S1(=O)=O
%Inh (PIKFYVE): 32%
%Inh (PIM1): 0%
%Inh (PIM2): 2%
%Inh (PIM3): 0%
%Inh (PIP5K1A): 31%
%Inh (PIP5K1C): 31%
%Inh (PIP5K2B): 0%
%Inh (PIP5K2C): 3%
%Inh (PKAC-alpha): 9%
%Inh (PKAC-beta): 0%
%Inh (PKMYT1): 0%
%Inh (PKN1): 0%
%Inh (PKN2): 0%
%Inh (PLK1): 2%
%Inh (PLK2): 0%
%Inh (PLK3): 0%
%Inh (PLK4): 0%
%Inh (PRKCD): 0%
%Inh (PRKCE): 23%
%Inh (PRKCH): 0%

CN(C(=O)c1ccc(-c2cc(-c3c[nH]nc3-c3ccccn3)ccn2)cc1)C1CCOCC1 [GW810083]
%Inh (PIKFYVE): 40%
%Inh (PIM1): 0%
%Inh (PIM2): 0%
%Inh (PIM3): 0%
%Inh (PIP5K1A): 0%
%Inh (PIP5K1C): 31%
%Inh (PIP5K2B): 0%
%Inh (PIP5K2C): 49%
%Inh (PKAC-alpha): 0%
%Inh (PKAC-beta): 0%
%Inh (PKMYT1): 4%
%Inh (PKN1): 0%
%Inh (PKN2): 0%
%Inh (PLK1): 0%
%Inh (PLK2): 0%
%Inh (PLK3): 0%
%Inh (PLK4): 2%
%Inh (PRKCD): 24%
%Inh (PRKCE): 4%
%Inh (PRKCH): 0%
